Data on 44 compounds can be found in PubChem BioAssay (NCATS).

Inconclusive results are not listed. Values without a mark were called inactive. Active and inactive are the calls of the source. Unless noted, the call rests on the fitted dose curve.

A short description of test [1]: qHTS for Inhibitors of the Functional Ribonucleoprotein Complex (vRNP) of Lassa (LASV) Arenavirus: LASV Primary Screen - GLuc reporter signal (AID 1347082; calls by dose curve; tested in HEK293 reporter line; further: nearly all actives have a fitted effect of over 60% in size; further: potency means the concentration at half of the fitted maximal effect; on activity change, negative = inhibition: series mostly up to about 57 µM). In general terms: qHTS replaces the single test concentration by a dilution series.
Test [2] is described as follows: qHTS for Inhibitors of the Functional Ribonucleoprotein Complex (vRNP) of Lassa (LASV) Arenavirus: Viability assay - alamar blue signal for LASV Primary Screen (AID 1347083; calls by dose curve; tested in HEK293 reporter line; further: nearly all actives have a fitted effect of over 80% in size; further: potency means the concentration at half of the fitted maximal effect; on activity change, negative = reduced viability: series mostly up to about 57 µM).
The nature of test [3]: qHTS for Inhibitors of the Functional Ribonucleoprotein Complex (vRNP) of Lymphocytic Choriomeningitis Arenaviruses (LCMV): Viability assay - alamar blue signal for LCMV Primary Screen (AID 1347085; calls by dose curve; tested in HEK293 reporter line; further: nearly all actives have a fitted effect of over 80% in size; further: potency means the concentration at half of the fitted maximal effect; on activity change, negative = lower viability: series mostly up to about 57 µM).
Test [4] deals with Nucleoprotein (Lymphocytic choriomeningitis virus (strain Armstrong)) (UniProt P09992). Nature of the test: qHTS for Inhibitors of the Functional Ribonucleoprotein Complex (vRNP) of Lymphocytic Choriomeningitis Arenaviruses (LCMV): LCMV Primary Screen - GLuc reporter signal (AID 1347086). Further: series mostly up to about 57 µM; nearly all actives have a fitted effect of over 70% in size.
On the % scale 0 is the no-effect control and ±100 the full control effect.

Nucleoprotein (Lymphocytic choriomeningitis virus (strain Armstrong)), sequence (P09992 whole entry, looked up): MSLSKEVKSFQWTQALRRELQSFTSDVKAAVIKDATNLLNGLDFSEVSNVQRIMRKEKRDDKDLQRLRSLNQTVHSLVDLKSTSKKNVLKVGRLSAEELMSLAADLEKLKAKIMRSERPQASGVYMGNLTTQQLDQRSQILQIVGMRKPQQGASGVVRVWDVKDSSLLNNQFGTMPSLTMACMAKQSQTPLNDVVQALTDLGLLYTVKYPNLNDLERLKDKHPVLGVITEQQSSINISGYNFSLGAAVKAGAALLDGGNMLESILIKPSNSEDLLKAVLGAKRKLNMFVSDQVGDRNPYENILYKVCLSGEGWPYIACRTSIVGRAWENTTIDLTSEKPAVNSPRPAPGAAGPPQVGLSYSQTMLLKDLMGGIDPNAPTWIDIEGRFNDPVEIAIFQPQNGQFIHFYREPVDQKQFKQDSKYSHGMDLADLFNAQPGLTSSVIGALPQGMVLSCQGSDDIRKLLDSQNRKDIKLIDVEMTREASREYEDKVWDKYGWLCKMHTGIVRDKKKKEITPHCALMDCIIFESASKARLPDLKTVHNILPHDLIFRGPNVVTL

On to `O=C1NC(=O)C(=Cc2ccc3nccc(-c4ccncc4)c3c2)S1`, for which the figures for the Potency in test [1], in test [2] and in test [3] were 0.432 µM (active), 0.109 µM (active) and 0.273 µM (active), respectively.

With `CCC(=C(CC)c1ccc(O)cc1)c1ccc(O)cc1`, the Potency result in test [1] was “inactive”. In addition, the Potency in test [2] is 0.0153 µM (active); in test [3], 0.0137 µM (active).

On to `C=CC(C)(C)c1c2occc2c(O)c2ccc(=O)oc12`, for which the Potency entry in test [1] and in test [2] was “inactive” throughout.

As for `CCCCC[C@H](O)/C=C/[C@H]1OC(=O)C[C@H](O)[C@@H]1C/C=C\CCCC(=O)O`, the activity change, negative = inhibition in test [1] was 4.7% [at 5.82 µM]; in test [4], 3.12% [at 5.82 µM]. The activity change, negative = reduced viability in test [2] was 8.43% [at 5.82 µM]. In test [3], the activity change, negative = lower viability is 3.55% [at 5.82 µM].

Turning to `CCCCCOC(=O)Nc1nc(=O)n([C@@H]2O[C@H](C)[C@@H](O)C2O)cc1F` (some centres undefined), the Potency entry in test [1] and in test [2] was “inactive” each time.

Regarding `COc1cccc(-c2ccc(NC(=O)C3=C(C(=O)O)CCC3)c(F)c2)c1`, the Potency result in test [1], in test [2] and in test [3] was “inactive” in each case.

As for `C=C1C2CC[C@]3(CCC4[C@@]5(C)CCC[C@@]4(CN(CCO)C5)[C@@H]3C2)[C@@H]1O` (some centres undefined), the Potency entry in test [1], in test [2], in test [3] and in test [4] was “inactive” throughout.

Turning to `CCCCCCC[C@@H](C/C=C/CCC(=O)N(C)C/C(=C/Cl)C/C(=C\C(=O)N1C[C@H](O)CC1=O)OC)OC`, the Potency entry in test [1], in test [2] and in test [3] was “inactive” in each case.

As for `Cc1cnn(C)c1C(=O)Nc1cc(Nc2ccc3c(C=Cc4ccccn4)n[nH]c3c2)ccc1F`, the Potency in test [1] is 21.7 µM (active); in test [2], 19.3 µM (active).

For `COC(=O)CC(C)CCC=C(C)C` (centres undefined), the Potency entry in test [1], in test [2], in test [3] and in test [4] was “inactive” in each case.

On to `CC(C)c1c(C(=O)Nc2ccccc2)c(-c2ccccc2)c(-c2ccc(F)cc2)n1CC[C@H](O)C[C@@H](O)CC(=O)O`, for which the Potency result in test [1] and in test [2] was “inactive” in each case.

`CC(C)(O)CC(=O)NCCn1ccc2ncnc(Nc3ccc(Oc4cccc(C(F)(F)F)c4)c(Cl)c3)c21`: the Potency result in test [1] and in test [2] was “inactive” each time. In test [3], the Potency was 0.769 µM (active).

For the compound `COc1cc(OC)c2c(=O)cc(-c3ccccc3)oc2c1`, the Potency entry in test [1], in test [2] and in test [3] was “inactive” each time.

Regarding `CCC(=C(c1ccc(O)cc1)c1ccc(OCCNC)cc1)c1ccccc1`, the values for the Potency in test [1], in test [2] and in test [3] were 3.43 µM (active), 3.43 µM (active) and 13.7 µM (active), respectively.

Take `CCCCCCC1CCC(=O)O1` (centres undefined): the Potency entry in test [1], in test [2] and in test [3] was “inactive” each time.

For the compound `CCCCCC/C=C/C=O`, the Potency result in test [1], in test [2], in test [3] and in test [4] was “inactive” in each case.

As to `CCCCCC(=O)N[C@@H](c1ccccc1)[C@@H](O)C(=O)O[C@H]1C[C@@]2(O)[C@@H](OC(=O)c3ccccc3)C3[C@](C)(C(=O)[C@H](O)C(=C1C)C2(C)C)[C@@H](OC1OCC(O)C(O)C1O)C[C@H]1OC[C@@]31OC(C)=O` (some centres undefined), the Potency entry in test [1] and in test [2] was “inactive” in each case.

With `O=C(/C=C/c1ccc(O)c(O)c1)c1ccc(O[C@@H]2O[C@H](CO)[C@@H](O)[C@H](O)[C@H]2O)c(O)c1O`, the Potency result in test [1] and in test [2] was “inactive” each time.

Consider `CC(=O)OC1CCC2(C)C(COc3ccc4ccc(=O)oc4c3)C(C)(O)CCC2C1(C)C` (centres undefined), for which the Potency result in test [1], in test [2] and in test [3] was “inactive” each time.

With `O=C(C=Cc1ccc(O)cc1)c1ccc(O)cc1O`, the Potency entry in test [1], in test [2] and in test [3] was “inactive” throughout.

On to `CCS(=O)(=O)c1cccc(-c2cc(C(=O)NC3CCN(C)CC3)c(C)c3[nH]c4ncc(C)cc4c23)c1`, for which the Potency in test [1] was 12.2 µM (active); in test [2] it was 6.85 µM (active); in test [3] it was 6.11 µM (active).

Take `Nc1ccn([C@@H]2O[C@H](CO)[C@H](O)C2(F)F)c(=O)n1`: the Potency result in test [1] is “inactive”. Besides, the Potency in test [2] and in test [3] was 0.968 µM (active) each time.

As for `N#CC(=Cc1ccc(O)c(O)c1)C(=O)NCc1ccccc1`, the Potency result in test [1], in test [2], in test [3] and in test [4] was “inactive” each time.

Consider `O=C(O)/C=C/c1ccc2c(c1)OCO2`, for which the Potency result in test [1], in test [2], in test [3] and in test [4] was “inactive” throughout.

Take `CCCCCCCCCCCCCCCC(=O)NCCc1c[nH]c2ccccc12`: the Potency entry in test [1], in test [2], in test [3] and in test [4] was “inactive” throughout.

Take `COC1=C(C)C(=O)O[C@]12C(=O)C(C)=C1CCCCN3[C@H]([C@@H]4C[C@H](C)C(=O)O4)CC[C@]132`: the Potency entry in test [1], in test [2], in test [3] and in test [4] was “inactive” in each case.

Take `CC[C@H]1OC(=O)[C@H](C)C(=O)[C@H](C)[C@@H](O[C@H]2O[C@H](C)C[C@H](N(C)C)[C@@H]2O)[C@](C)(OC)C[C@@H](C)C(=O)[C@H](C)[C@H]2N(CCCCn3cnc(-c4cccnc4)c3)C(=O)O[C@]12C`: the Potency entry in test [1], in test [2] and in test [3] was “inactive” in each case.

Consider `O=C(O)CCNc1cc(N2CCc3ccccc3CC2)nc(-c2ccccn2)n1`, for which the Potency entry in test [1] and in test [2] was “inactive” in each case.

For the compound `C=C(C)C(Cc1c(OC)ccc(C(=O)/C=C/c2ccc(O)cc2)c1O)OO` (centres undefined), the Potency entry in test [1], in test [2] and in test [3] was “inactive” each time.

On to `CCC12CCCN3CCC4(C(=C(C(=O)OC)C1)Nc1ccccc14)C32` (centres undefined), for which the Potency result in test [1], in test [2] and in test [3] was “inactive” throughout.

`CC(=O)[C@]1(O)Cc2c(O)c3c(c(O)c2[C@@H](O[C@H]2C[C@H](N)[C@@H](O)[C@H](C)O2)C1)C(=O)c1ccccc1C3=O`: the Potency in test [1] is 10.9 µM (active); in test [2], 0.769 µM (active); in test [3], 0.611 µM (active).

As for `COc1ccc(-c2cc(=O)c3c(O)cc(O)c(-c4cc(-c5cc(=O)c6c(O)cc(OC)cc6o5)ccc4OC)c3o2)cc1`, the Potency entry in test [1] and in test [2] was “inactive” in each case.

As to `CON=C(C(=O)N[C@@H]1C(=O)N2C(C(=O)O)=C(CSC(=O)c3ccco3)CS[C@H]12)c1csc(N)n1`, the Potency result in test [1] and in test [2] was “inactive” each time.

`COC(/C(C)=C/C=C/C(C)=C/c1coc(C)n1)C(C)C1CC(O)C2(C)OC2C=CC(C)C2CC(CC(=O)O2)CC2OC2C(=O)O1` (centres undefined): the Potency result in test [1] and in test [2] was “inactive” throughout.

As to `CN[C@@H]1CN(c2ccc3c(=O)c(C(=O)O)cn(-c4nccs4)c3n2)C[C@@H]1OC`, the Potency result in test [1] is “inactive”. Also, the values for the Potency in test [2] and in test [3] were 10.6 µM (active) and 15 µM (active), respectively.

As to `C#C[C@]1(O)CC[C@@H]2[C@@H]3CCC4=CC(=O)CC[C@@H]4[C@H]3CC[C@@]21CC`, the Potency result in test [1], in test [2], in test [3] and in test [4] was “inactive” each time.

As for `Cc1cc(Nc2ncc3c(n2)N(C)C(=O)N(c2cc(NC(=O)c4cccc(C(F)(F)F)c4)ccc2C)C3)n(C)n1`, the Potency was 3.85 µM (active) in test [1], 0.611 µM (active) in test [2] and 1.53 µM (active) in test [3].

Regarding `COc1cc2nc(-c3cc(F)ccc3O)nc(N[C@@H]3CNC[C@@H]3C(C)(C)O)c2cc1OC`, the Potency in test [1] was 1.37 µM (active); in test [2], 1.09 µM (active); in test [3], 8.63 µM (active).

For the compound `COc1cccc2c1C(=O)c1c(O)c3c(c(O)c1C2=O)C[C@@](O)(C(=O)CO)C[C@H]3O[C@H]1C[C@H](N)[C@H](O)[C@H](C)O1`, the Potency in test [1] was 13.7 µM (active); in test [2], 1.09 µM (active); in test [3], 0.863 µM (active).

Take `CNC(=O)Nc1ccc(Cl)c(Cl)c1`: the Potency result in test [1] and in test [2] was “inactive” in each case.

Regarding `CC(=O)O[C@H]1C[C@@H]2CC[C@H]3[C@H]4C[C@H]([N+]5(C)CCCCC5)[C@@H](OC(C)=O)[C@@]4(C)CC[C@@H]3[C@@]2(C)C[C@H]1N1CCCCC1`, the Potency result in test [1], in test [2], in test [3] and in test [4] was “inactive” in each case.

Turning to `C[C@H]1OC(=O)CC[C@@H]2[C@]1(C)CCC1[C@@]2(C)CC[C@@]2(C)C3CC(C)(C)CC[C@]3(CO)CC[C@]12C` (some centres undefined), the Potency entry in test [1], in test [2], in test [3] and in test [4] was “inactive” in each case.

`O=C(Nc1cc2cc[nH]c2cn1)c1ccccc1`: the Potency entry in test [1], in test [2], in test [3] and in test [4] was “inactive” throughout.

`CC(C)C1C(=O)O[C@@H]2CCN3CC=C(COC(=O)[C@](C)(O)[C@]1(C)O)[C@H]23` (some centres undefined): the Potency result in test [1], in test [2], in test [3] and in test [4] was “inactive” each time.
